Compound activity: PubChem, National Center for Advancing Translational Sciences (NCATS)
uPA generation: blocks generation of uPA at the cell surface; Potency, µM (doses to about 38.3 µM), hits mostly inhibitors; 330,000 tested, 0.31% active; AID 540303; cell surface uPA generation assay, qHTS; active = well fitted inhibition curve with a large enough effect; inconclusive = small, poorly fitted or top-dose-only effect; inactive = no such curve, though single readings can be large or run the other way; tested in mouse RAW 264.7 cells; also: nearly all actives have a fitted effect of over 55% in size
Gal4-VP16 FLuc: counter-screen for ROR gamma inhibitors: Gal4-VP16 reporter; AID 2546; Potency, µM (series often up to 53.6 µM), actives largely listed as inhibitors; 310,000 tested, 3.5% active; Drosophila S2 Gal4-VP16 UAS-luciferase, luminescence, 20 h;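 also: Gal4-VP16 expression switched on by copper sulfate through the metallothionein promoter; nearly all actives have a fitted effect of over 50% in size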
Integrin act MD: integrin-mediated muscular dystrophy alleviation activation; alpha7betagal myoblasts, beta-gal FDG fluorescence, 48 h; 350,000 tested, 0.064% active; Potency, µM (doses to about 38.3 µM), actives largely listed as activators; also: nearly all actives have a fitted effect of over 60% in size
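Alpha7betagal+/- myoblasts (passage 13) were plated 16-24 hr, then exposed to compounds (1:260 dilution of DMSO stock) for 48 hours at 37C. After MPER lysis, β-galactosidase reporter activity was read as FDG fluorescence (ex 480/em 540) after 30 minutes.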
Chronic BCR inh: inhibitors of chronic active B-cell receptor signaling; ABC-DLBCL IkBa-CBG/CBR reporter, luminescence ratio, 4 h; 340,000 tested, 0.05% active; AID 493014; Potency, µM (highest dose often 46.1 µM), hits mostly inhibitors; active = well fitted inhibition curve with a large enough effect in the signal ratio, with a control signal flat, not every such curve was filed as active; inconclusive = small, poorly fitted or top-dose-only effect, or effect the other way, or a change in a side signal; the % refers to the signal ratio
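Compounds up to 46 uM were incubated four hours with TMD8 cells whose green CBG68 luciferase is fused to IkappaBalpha; red CBR luminescence normalised the signal, and concentration-effect curves were fitted to fusion, red and ratio data.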
RORgamma inh: ROR gamma (mouse) transcription inhibition. P51450. Drosophila S2 Gal4-RORgamma UAS-luciferase reporter, 20 h. Potency, µM (highest dose often 53.6 µM), actives largely listed as inhibitors. 310,000 tested, 5.4% active. AID 2551; also: nearly all actives have a fitted effect of over 60% in size
Target sequence (P51450 whole entry, looked up, the tested form may be a part): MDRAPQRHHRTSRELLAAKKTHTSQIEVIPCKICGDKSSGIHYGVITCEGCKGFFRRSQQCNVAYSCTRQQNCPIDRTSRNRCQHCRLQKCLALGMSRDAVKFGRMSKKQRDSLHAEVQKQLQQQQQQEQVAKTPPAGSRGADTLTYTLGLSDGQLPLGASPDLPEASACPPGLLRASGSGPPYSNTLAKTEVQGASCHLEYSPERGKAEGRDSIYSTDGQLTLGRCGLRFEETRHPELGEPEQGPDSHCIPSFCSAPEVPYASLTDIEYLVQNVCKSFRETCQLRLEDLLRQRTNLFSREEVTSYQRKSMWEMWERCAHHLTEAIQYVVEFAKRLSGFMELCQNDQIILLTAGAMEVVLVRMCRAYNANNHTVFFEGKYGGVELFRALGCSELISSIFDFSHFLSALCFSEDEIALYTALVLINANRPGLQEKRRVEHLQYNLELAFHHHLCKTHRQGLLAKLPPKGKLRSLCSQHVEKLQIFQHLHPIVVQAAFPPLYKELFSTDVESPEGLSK
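Using a luciferase readout, inhibitors were identified by reduced reporter activity in Drosophila cells coexpressing a copper-inducible Gal4–ROR gamma fusion and UAS-driven Photinus luciferase, incubated 20 hr after 700 uM copper sulfate.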
Mito fusion act: blocks mitochondrial division or promotes mitochondrial fusion | AID 485298 | Potency, µM (titrated, usually from 46.1 µM), most hits filed as activators | S. cerevisiae fusion-defective mutant growth rescue, CellTiterGlo 48 h | 320,000 tested, 0.23% active; also: nearly all actives have a fitted effect of over 45% in size
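Growth-rescue viability read-out: after 48 h at the non-permissive 37C in glycerol/ethanol YPEG, yeast mitochondrial fusion mutants are measured by CellTiterGlo luminescence; compounds (23 nl pinned per well) restoring growth score as division inhibitors or fusion activators.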
Numbers stand for hits; n = inactive; u = inconclusive; x = no result shown; ! = not active in a repeat; [ ] = remark or other dose. Most compounds without a hit are left out; they make up all but 5.5% or so of the library. Unless noted, calls follow the shape of the dose curve; as a rule, active = well fitted curve in the direction sought with a large enough effect; inconclusive = small, poorly fitted or top-dose-only effect, or another doubt; inactive = no such curve, though single readings can be large; an effect the other way counts as inactive or inconclusive.

SMILES	uPA generation	Gal4-VP16 FLuc	Integrin act MD	Chronic BCR inh	RORgamma inh	Mito fusion act
CC(C)S(=O)(=O)c1csc(C(=O)NN)c1-n1cccc1	n	n	n	n	u	n
COc1cc(CN2CCN(c3ccccc3F)CC2)c([N+](=O)[O-])cc1OC	n	n	n	n	n	n
O=[N+]([O-])c1cc(CN2CCC(O)CC2)ccc1Cl	n	n	n	n	n	n
Cc1[nH]n(C(N)=S)c(=O)c1N=Nc1ccc([N+](=O)[O-])cc1Cl	n	3.55µM	u	u	0.708µM	n
CN(C)c1cccc(C(=O)Nc2nc3ccccc3[nH]2)c1	n	11.2µM	n	u	5.01µM	n
O=c1[nH]c(C2CCCN(S(=O)(=O)c3ccccc3)C2)nc2c1nnn2Cc1cccc(Cl)c1 (centres undefined)	n	u	4µM	u	n	n
COc1ccc(CNc2nc(-c3cccc(C#N)c3)nc3ccccc23)c(OC)c1	x	n	x	x	u	x
Nc1nc(SCC(=O)Nc2ccc(Oc3ccccc3)cc2)n[nH]1	n	17.8µM	n	u	u	n
CC(=O)c1ccc(C2C=CC(O)C(CO)O2)cc1 (centres undefined)	x	n[10 µM]	x	x	n[10 µM]	x
CCOc1cc(C(=O)Nc2cnccn2)cc(OCC)c1OCC	n	n	n	n	n	n
CCN(C(=O)Cn1cc(C(F)(F)F)ccc1=O)C1CCS(=O)(=O)C1 (centres undefined)	x	x	n	x	x	x
COc1ccc([C@]23Cc4cc(C#N)ccc4C(O2)c2c(cc(C)n(-c4ccccc4)c2=O)O3)cc1	x	n[10 µM]	x	n[9.22 µM]	n[10 µM]	n[9.22 µM]
CCC(C)(C)c1ccc(OCCCC[n+]2ccc(C)cc2)c(C(C)(C)CC)c1	u	u	n	n	u	n
Cc1ccc2sc(NNC(=O)c3cc(=O)c4ccccc4o3)nc2c1C	n	n	n	u	n	n
Fc1cccc(CCN2C(=S)NC[C@@H]2CC2CCCCC2)c1	n	6.3µM	n	n	2µM	n
Cn1cc(-c2nnc(-c3ccccc3)o2)c2ccccc21	n	u	n	u	1.41µM	n
CC1CCCC(NC(=O)c2nn(C)c3c2CS(=O)(=O)c2ccccc2-3)C1C (centres undefined)	n	n	n	n	n	n
O=C(Nc1nnc(-c2ccco2)o1)c1ccc(S(=O)(=O)N2CCCC2)cc1	u	n	n	u	n	n
COC(C/C=C/C(=O)COCc1ccccc1)OC	7.1µM	u	n	u	u	n
COc1ccc(CCNC(=O)Cn2nnc(C(=O)Nc3ccc(Br)cc3)c2N)cc1OC	n	n	11.2µM	n	u	n
CCn1c(-c2csc(C(C)C)c2)n[nH]c1=S	n	12.6µM	n	u	2.51µM	n
Cc1cc(C)cc(NC(=S)NC2CC3CCCC(C2)N3C2CCCC2)c1 (centres undefined)	n	n	n	n	35.5µM	n
CCOc1c(Cl)cc(/C=N/NC(N)=S)cc1OC	n	16µM	n	n	7.1µM	n
COc1cc2c(cc1OC)C1O[C@](CCCCN3C(=O)c4ccccc4C3=O)(C2)OC2=C1C(=O)c1ccccc1C2=O	x	n[10 µM]	x	u	n[10 µM]	n[9.22 µM]
c1ccc(-c2cn3nc(-c4ccccc4)c(-c4ccccc4)nc3n2)cc1	n	n	n	u	22µM	n
SMILES	uPA generation	Gal4-VP16 FLuc	Integrin act MD	Chronic BCR inh	RORgamma inh	Mito fusion act
CCC(C)c1ccc(NC(=S)Nc2ccc(OC)c(OC)c2)cc1 (centres undefined)	n	n	n	n	u	n
O=C1C(Cl)=C(NCCN2CCCCC2)C(=O)c2ccccc21	u	u	n	u	10µM	n
Cc1ccc(C)c(N)c1	n	n	x	n	n	n
CCOC(=O)c1sc(NC(=O)CCN2CCCCCC2)c(C(=O)OCC)c1C	n	u	n	u	11.2µM	n
C=C[C@@H]1[C@@H](C)[C@H](C)C(=O)C([C@H](O)C(C)C)[C@@H]1C (some centres undefined)	x	n	x	x	n	x
Cc1cccc(N2CCN(C(=O)C3CCN(c4nnc(-n5cccc5)s4)CC3)CC2C)c1 (centres undefined)	n	u	n	n	n	n
